# Source: PubChem (National Center for Advancing Translational Sciences (NCATS))
# Rows were chosen to be rich in hits. Some 12% of all compounds tested hit in one or more screens of this group.
# TDP1 inh: inhibitors of human tyrosyl-DNA phosphodiesterase TDP1. Potency, µM (top dose mostly 130 µM), inactives show at the highest dose activity change, negative = inhibition, most hits filed as inhibitors. actives 0.28% (n = 350,000). Q9NUW8. recombinant TDP1, AlphaScreen DNA substrate cleavage; further: on the % scale 0 is the no-effect control and ±100 the full control effect; nearly all actives have a fitted effect of over 40% in size
# Target sequence (Q9NUW8 whole entry, looked up): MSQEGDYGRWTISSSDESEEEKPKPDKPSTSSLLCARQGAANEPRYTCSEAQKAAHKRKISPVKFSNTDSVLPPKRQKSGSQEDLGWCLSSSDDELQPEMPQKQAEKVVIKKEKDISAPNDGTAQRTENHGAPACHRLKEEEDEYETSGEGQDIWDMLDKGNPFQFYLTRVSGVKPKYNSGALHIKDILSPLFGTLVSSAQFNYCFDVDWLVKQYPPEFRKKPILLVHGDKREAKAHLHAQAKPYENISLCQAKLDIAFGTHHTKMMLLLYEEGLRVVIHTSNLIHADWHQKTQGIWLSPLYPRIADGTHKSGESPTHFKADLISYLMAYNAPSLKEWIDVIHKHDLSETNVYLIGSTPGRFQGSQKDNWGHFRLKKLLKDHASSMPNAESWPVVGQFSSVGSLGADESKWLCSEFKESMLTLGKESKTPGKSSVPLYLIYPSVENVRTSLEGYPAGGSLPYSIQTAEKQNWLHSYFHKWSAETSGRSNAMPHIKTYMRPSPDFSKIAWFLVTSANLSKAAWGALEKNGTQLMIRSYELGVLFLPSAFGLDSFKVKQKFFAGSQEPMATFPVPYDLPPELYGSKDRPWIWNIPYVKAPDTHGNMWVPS
#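 E. coli-derived human Tdp1, 1 nM final. Cpd preinc 15 min RT; substrate 15 nM final, 5 min RT; AS bead mix 10 ug/ml final, 10 min RT. Signal loss = tyrosine-FITC cleavage. No-enzyme wells = max signal.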
# BAZ2B inh: blocks human BAZ2B; Potency, µM (top dose mostly 114 µM), for the others: at the top dose activity change, negative = inhibition, hits mostly inhibitors; actives 4.4% (n = 360,000); AlphaScreen BAZ2B-H3K14Ac peptide displacement; AID 504333; further: on the % scale 0 is the no-effect control and ±100 the full control effect; nearly all actives have a fitted effect of over 60% in size
#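 Inhibition is scored as reduced AlphaScreen emission. The BAZ2B/b-H3(5-23)K14Ac complex (50 nM each) in PBS pH 7.4, 0.01% Tween-20 meets compound (up to 110 uM) for 30 min at RT before bead addition.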
# G9a inh: blocks human histone lysine methyltransferase G9a; Q96KQ7; G9a H3K9 monomethylation, AlphaScreen, 2 h; Potency, µM (doses to about 102 µM), without a hit: top-dose activity, negative = inhibition, hits mostly inhibitors; actives 8.8% (n = 350,000); AID 504332; further: on the % scale 0 is the no-effect control and ±100 the full control effect; nearly all actives have a fitted effect of over 75% in size
#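 G9a (20 nM) was preincubated 15 min with compound, then reacted 2 h at room temperature with 500 nM biotin-H3K9 peptide and 20 µM SAM. Monomethyl-H3K9 detected by AlphaScreen using anti-H3K9me1 antibody.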
# JMJD2A Tudor inh: JMJD2A Tudor domain (human) inhibition | O75164 | AlphaScreen JMJD2A-Tudor / H3K4me3 peptide binding | Potency, µM (series often up to 114 µM), for inactives: top-dose activity change, negative = inhibition, most hits filed as inhibitors | actives 4.4% (n = 390,000); further: on the % scale 0 is the no-effect control and ±100 the full control effect; nearly all actives have a fitted effect of over 50% in size
# Sfp inh: inhibitors of Bacillus subtilis Sfp phosphopantetheinyl transferase. actives 3.5% (n = 310,000). Biochemical Sfp PPTase activity, qHTS. Potency, µM, for inactives: largest response in the series, negative = inhibition, most hits filed as inhibitors;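 further: the enzyme is Sfp with the accession as filed and its product quenches rhodamine fluorescence; 0% = enzyme reaction without inhibitor and -100% = no enzyme wells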
#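 Compounds were incubated with enzyme (final 15 nM) for 15 min at room temperature before substrate addition started the reaction. Fluorescence at 525 nm excitation, 598 nm emission was recorded immediately and after 30 minutes.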
# HP1b binding inh: HP1-beta chromodomain-methylated histone interaction inhibition. P83916. AlphaScreen HP1-beta / biotin-H3K9me3 peptide binding. Potency, µM (titrated, usually from 114 µM), inactives show top-dose activity change, negative = inhibition, usual class: inhibitors. actives 0.56% (n = 390,000); further: nearly all actives have a fitted effect of over 70% in size
#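 HP1-beta protein (50 nM final) preincubated 30 min at room temperature with biotinylated H3(1-18)K9me3 peptide (50 nM) in PBS pH 7.4, 0.01% Tween-20, then compound added for 30 min. AlphaScreen streptavidin donor/nickel chelate acceptor beads (10 ug/mL final), 30 min dark, luminescence read.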
# Active calls of the source: *; ? = inconclusive; nt = no result given; [ ] = remark or other dose. The call rests on the fitted dose curve; in most records, active means well fitted curve in the direction sought with a large enough effect; inconclusive means small, poorly fitted or top-dose-only effect, or another doubt; inactive means no such curve, though single readings can be large; an effect the other way counts as inactive or inconclusive. Potency means the concentration at half of the fitted maximal effect.
SMILES,TDP1 inh,BAZ2B inh,G9a inh,JMJD2A Tudor inh,Sfp inh,HP1b binding inh
CCN1CCCc2cc(CN(CCN3CCOCC3)C(=O)Nc3ccc(C)c(C)c3)ccc21,11%,45µM*,8.9µM*,28µM*,-15%,?
COC(=O)C(C)Sc1nnc2cc(C)c3cc(C)cc(C)c3n12 (stereo not drawn),2%,?,8.9µM*,-18%,nt,30%
COc1ccc(N2CCN(C(C)C(=O)N(C)Cc3ccccc3)CC2)cc1 (stereo not drawn),nt,-13%,50µM*,-21%,8%,-10%
COCCCNC(=S)NNC(=S)Nc1ccccc1,-4%,-4%,nt,1.6µM*,45µM*,-18%
CCn1c(SCC(=O)c2ccc([N+](=O)[O-])cc2)nnc1-c1ccc(Cl)cc1,1%,-30%,?,-13%,nt,25%
COc1ccc(-c2n[nH]c(=S)n2-c2ccc(Br)cc2)cc1OC,4%,-32%,1.6µM*,50µM*,-1%,6%
CC(=O)c1ccc(NC(=O)C[n+]2ccc(N(C)C)cc2)cc1,6%,2%,13%,-7%,19%,18%
Cc1ccc(S(=O)(=O)N2CCOCC2)cc1C(=O)NC(=S)N1CC(C)OC(C)C1 (stereo not drawn),nt,-2%,32µM*,-6%,-23%,22%
CCOC(=O)c1sc(-c2ccc(C)cc2)c(C#N)c1C,-1%,12%,40µM*,3%,?,-10%
S=c1[nH]nc(-c2ccc3ccccc3n2)n1-c1ccc(Cl)cc1,1%,4%,?,?,16%,13%
Cc1nn(CC(=O)N(C)c2c(N)n(Cc3ccccc3)c(=O)[nH]c2=O)c(C)c1[N+](=O)[O-],2%,-3%,10%[12.7 µM],-2%,nt,15%
Cc1[nH]n(C(N)=S)c(=O)c1N=Nc1cccc([N+](=O)[O-])c1C,8%,?,56µM*,?,12%,6%
CN(Cc1ccccc1)C(=O)COc1ccc(Br)cc1Cl,nt,55%,131%,28%,1%,82%
c1ccc(SCc2nc3ccccc3s2)nc1,nt,1%,35µM*,18%,?,66%
CCOC(=O)N1CCN(C(=O)c2ccc(Cn3c(=S)[nH]c4ccc(Br)cc4c3=O)cc2)CC1,3%,-2%,1%,-30%,10%,27%
CCCN(CCO)Cc1cccc(Br)c1,nt,50µM*,?,4.5µM*,-18%,?
O=S(=O)(c1cccc2nsnc12)N1CCN(c2ccc(F)cc2)CC1,7%,nt,?,?,-5%,-4%
N#CC(C#N)=C1C=CC=CN1/C(=C\c1ccco1)C(=O)c1ccc(-c2ccccc2)cc1,4%,?,-28%[59 µM],-33%,10%,-6%
CCNC(=S)N1CCN(CC)CC1,-6%,56µM*,25µM*,3.2µM*,-17%,?
NC(=O)CC(NC(=O)c1cccc(Br)c1)c1ccc(NC2CCC2)c([N+](=O)[O-])c1 (stereo not drawn),nt,?,?,-31%,10%,5%
COc1cc(C(O)CO)ccc1OS(=O)(=O)O (stereo not drawn),11%[56.1 µM],-4%,-17%[59 µM],4%,nt,46%
O=c1oc2cc(O)ccc2c2ccccc12,-3%,?,2µM*,-4%,7%,15%
COc1ccc(-c2nc3cc(C(C)C)ccc3o2)cc1NC(=O)COc1ccc(C)cc1C,4%,-3%,20%[59 µM],-16%,nt,18%
O=C(NC1CCCCC1)c1cnn2c(C(F)(F)F)cc(-c3ccco3)nc12,-5%,7%,-5%[59 µM],-21%,-24%,20%
CCCCN(C(=O)c1ccc([N+](=O)[O-])s1)c1c(N)n(CC(C)C)c(=O)[nH]c1=O,-11%,5%,-51%,-5%,nt,12%
CCN(CC)CCN(C(=O)c1ccc([N+](=O)[O-])cc1)c1nc2ccc(OC)cc2s1,1%,nt,?,-6%,-8%,18%
